Sampled rows, rich in hits. Any-hit rate of the full collection: about 17%.
HepG2 tox = HepG2 cytotoxicity, counter-screen for TGF-b inhibitors | 410,000 tested, 0.76% active | HepG2 CAGA-GFP viability, ATP luminescence, 18 h | Potency, µM (highest dose often 46.1 µM), without a hit: at the highest dose activity change, negative = cytotoxicity, usual class: cytotoxic | AID 588856
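CellTiter-Glo luminescence gave cytotoxicity after 18 hours at 37 degrees C. The cells were HepG2 CAGA-GFP in 1% FBS DMEM, stimulated with 500 pg/mL TGF-beta after compound addition. %Activity was normalised to no-cell wells (complete cell-killing) and DMSO (no toxicity), and curves were fitted and classified.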
TDP1 cell noCPT = qHTS for Inhibitors of human tyrosyl-DNA phosphodiesterase 1 (TDP1): qHTS in cells in absence of CPT; DT40 Tdp1-/- hTDP1 cells, no CPT, ATP luminescence, 48 h; Potency, µM (series often up to 46.2 µM), inactives show top-dose activity change, negative = growth inhibition, usual class: inhibitors; 420,000 tested, 15% active; AID 686978, 2013; also: % is scaled to controls: 0 for no effect and ±100 for the full control effect; nearly all actives have a fitted effect of over 55% in size
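Chicken DT40 Tdp1-/- cells complemented with human TDP1, screened without camptothecin (DMSO vehicle only), 400 cells/well. Compounds pin-transferred, cells incubated at 37 °C for at least 48 hr. Growth read as ATP-dependent luminescence (CellTiter-Glo, 30 min at RT).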
HT1080NT lethal = kills 2HG-producing HT-1080-NT fibrosarcoma cells. 360,000 tested, 1.6% active. HT-1080-NT fibrosarcoma viability, CellTiter-Glo ATP luminescence, 48 h. Potency, µM (titrated, usually from 46.1 µM), without a hit: top-dose activity, negative = less viability, most hits filed as cytotoxic;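 also: NT is the 2HG producing partner of a matched IDH1 knockdown line; 0% = DMSO-treated cells and -100% = media-only wells without cells; nearly all actives have a fitted effect of over 55% in size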
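A 48-hour cytotoxicity screen used HT-1080-NT cells plated 2 hours before compound delivery. ATP-based CellTiter-Glo luminescence measured viability, normalized to DMSO and no-cell controls.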
TGFb inhibitor = TGF-b pathway inhibition. Potency, µM (doses to about 46.1 µM), for inactives: top-dose activity, negative = inhibition, usual class: inhibitors. HepG2 CAGA-GFP TGF-b/SMAD3 reporter, GFP fluorescence, 18 h; TGF-beta stimulated, 500 pg/mL final. 410,000 tested, 1.2% active; also: % is scaled to controls: 0 for no effect and ±100 for the full control effect; nearly all actives have a fitted effect of over 65% in size
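HEPG2 CAGA-GFP reporter cells (1000/well, DMEM with 1% FBS) received compounds, then recombinant TGF-beta at 500 pg/mL final for 18 hours at 37 degrees C. Per-cell GFP summed per well was normalised to unstimulated and stimulated DMSO controls before curve fitting.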
HT1080 IDH1KD tx = kills HT-1080 cells with IDH1 knockdown | HT-1080 IDH1 knockdown viability, ATP luminescence, 48 h | Potency, µM (highest dose often 46.1 µM), without a hit: at the top dose activity, negative = toxicity, usual class: cytotoxic | 360,000 tested, 2% active | AID 686971;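 also: 0% = DMSO wells and -100% = cell-free medium wells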
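Using the IDH1-knockdown HT-1080 line run in the same batch and compound series as the NT line, viability after 48 h at 37 °C was determined by CellTiter-Glo luminescence and expressed as % activity.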
TDP1 cell CPT = growth inhibition of DT40 Tdp1-/-;hTDP1 cells with camptothecin (screen for TDP1 inhibitors); chicken DT40 Tdp1-/-;hTDP1 cells + 20 nM CPT, ATP luminescence, 48 h; Potency, µM (top dose mostly 46.2 µM), for inactives: top-dose activity change, negative = growth inhibition, actives largely listed as inhibitors; 420,000 tested, 12% active; AID 686979; also: % is scaled to controls: 0 for no effect and ±100 for the full control effect; nearly all actives have a fitted effect of over 55% in size
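Chicken DT40 Tdp1-/- cells complemented with human TDP1, 400 cells/well, exposed to compounds plus 20 nM camptothecin for at least 48 h at 37 C; viability read as ATP content by CellTiter-Glo luminescence.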
* marks the source's active call; other numbers are inactive results; ? = inconclusive; · = not tested or not shown; ! = repeats disagree; [ ] = remark or other dose. Calls follow the shape of the dose curve; as a rule, active = well fitted curve in the direction sought with a large enough effect; inconclusive = small, poorly fitted or top-dose-only effect, or another doubt; inactive = no such curve, though single readings can be large; an effect the other way counts as inactive or inconclusive. Potency is read from the fitted curve at half-maximal effect.

SMILES	HepG2 tox	TDP1 cell noCPT	HT1080NT lethal	TGFb inhibitor	HT1080 IDH1KD tx	TDP1 cell CPT
Fc1cccc(Cc2c(-c3ccccc3)nc3ccc(Cl)cn23)c1	-32.2%	?	?	?	-22.3%	?
Cc1ccc(S(=O)(=O)c2nc(S(C)(=O)=O)sc2N2CCCCCC2)cc1	-10.6%	-1.5%	0.5%	-8.8%	-4.6%	-24.5%
CCOC(=O)C1CN(S(=O)(=O)c2ccc(C)cc2)CCN1S(=O)(=O)c1ccc(C)cc1 (stereo unspecified)	-1.5%	?	-5.8%	-3.9%	-2.4%[9.24 µM]	?
CN1CCN(c2ccc(NC(=O)c3cc4ccccc4o3)cc2)CC1	-22.6%	?	-11.8%	9.4%	-1.7%	-26.0%
Cc1ccc(-c2csc(NCCn3c(-c4ccncc4)nc4ccccc43)n2)cc1	-19.6%	23.1µM*	-1.7%	?	-7.1%	?
COc1ccccc1C1CC(=O)NC(C)=C1C(=O)OCC1CCCO1 (stereo unspecified)	1.7%	-19.4%	11.7%	-12.6%	9.0%	-18.5%
CCOC(=O)c1c(NC(=O)/C=C/C(=O)O)sc(C)c1-c1ccc(Cl)cc1	17.8µM*	13µM*	?	?	23.1µM*	?
O=C(CCC1N=C2c3ccccc3N=C(SCc3ccccc3F)N2C1=O)NC1CCCCC1 (stereo unspecified)	-43.7%	18.4µM*	·	?	·	18.4µM*
C[C@@H]1CCCCO[C@@H](CN(C)S(=O)(=O)c2cn(C)cn2)[C@@H](C)CN([C@H](C)CO)C(=O)c2cc(N(C)C)ccc2O1	-36.3%	1.7%	13.4%	?	3.9%	-1.7%
c1ccc(C(c2ccccc2)N2CC3(CCNCC3)C2)cc1	·	14.6µM*	·	·	·	20.6µM*
O=C(c1ccc(Cn2c(=O)[nH]c3ccccc3c2=O)cc1)N1CCN(c2ccccn2)CC1	-14.5%	23.1µM*	-3.8%	?	-2.1%	?
COc1cc(/C=C(\C#N)C(=O)Nc2cccc(C(=O)O)c2)ccc1OCc1ccc(C)cc1	-22.2%	-22.2%	16.9%	?	17.6%	-9.3%
CC1(C(=O)N2Cc3ccccc3C2)CCN1C(=O)C1(c2ccccc2)CC1 (stereo unspecified)	-7.1%	20.6µM*	22.4%	-17.6%	1.9%	?
CCn1c(SCC(=O)N2CCN(C(=O)c3ccco3)CC2)nnc1C(C)C	16.6%	-4.2%	17.1%	3.1%	?	-4.0%
COC(=O)[C@]1(Cc2ccccc2)N[C@H](c2ccc(-c3ccc(Cl)c(Cl)c3)cc2)[C@@H]2C(=O)N(C)C(=O)[C@@H]21	-10.2%	18.4µM*	0.9%	2.6%	-12.9%	18.4µM*
COc1ccc(CC(=O)n2nc(-c3ccc(Cl)cc3)nc2NCc2ccco2)cc1	-17.1%	18.4µM*	2.2%[9.24 µM]	-30.6%	?	?
O=C(c1ccc(CN2CCc3ccccc3C2)cc1)N1CCN(c2ccccc2)CC1	1.1%	?	4.1%	-17.5%	1.8%	13µM*
O=C(NC1CCCc2ccccc21)C1CCN(C(=O)c2sccc2-n2cccc2)CC1 (stereo unspecified)	-25.9%	?	0.0%	2.3%	-5.6%	14.6µM*
CC1CCN(S(=O)(=O)c2ccc3c(c2)C(=NO)c2cc(S(=O)(=O)N4CCC(C)CC4)ccc2-3)CC1	1.26µM*	0.731µM*	1.46µM*	8.91µM*	2.59µM*	0.651µM*
COc1ccc(C(=O)NC2=NCCS2)cc1S(=O)(=O)N1CCOCC1	-4.5%	5.0%	-0.8%	4.6%	10.8%	6.3%
C/C(=N\NC(=S)NCCc1ccccc1)c1ccc(C#N)cc1	-9.8%	13µM*	6.31µM*	7.4%	7.08µM*	?
CCOc1[nH]c(/N=C/c2ccco2)c(C#N)c1C#N	14.5%	?	-1.7%	4.5%	-1.2%	20.6µM*
COCCn1c(=O)c(-c2cccs2)nc2cnc(Nc3ccccc3)nc21	·	-3.5%	·	·	·	0.7%
c1ccc(-c2ccccc2OCCN2CCCC2)cc1	1.3%	-11.5%	-3.1%	1.6%	-1.5%	6.6%
CC1CCN(CCOCCOc2ccccc2-c2ccccc2)CC1	-30.4%	?	-12.2%	-12.1%	?	23.1µM*
SMILES	HepG2 tox	TDP1 cell noCPT	HT1080NT lethal	TGFb inhibitor	HT1080 IDH1KD tx	TDP1 cell CPT
CCN1CCN(c2ncc3c(n2)CCN(Cc2cc(F)cc(F)c2)C3)CC1	-0.9%	14.6µM*	·	-14.5%	·	14.6µM*
O=C(O)c1ccccc1Nc1cccc(OCc2ccc3ccccc3n2)c1	-17.3%	?	22.6%	3.1%	2.9%	?
CC(C)(C)C(=O)N1CCC(O)(CS(=O)(=O)Cc2ccccc2)CC1	2.9%	5.1%	-3.1%	0.5%	10.7%	13.4%
CC(=O)N/C(=C\c1ccccc1)C(=O)OC(C)C(=O)NCc1ccccc1 (stereo unspecified)	0.0%	-18.9%	0.5%	0.2%	1.5%	-10.8%
COc1ccc(N(C)S(=O)(=O)c2cccc(C(=O)NCc3ccc4c(c3)OCO4)c2)cc1	-19.7%	?	-14.3%	-12.7%	-2.0%	?
Cc1ccc(S(=O)(=O)N2CCCCC2)cc1NC(=O)CNC(C)c1ccc(Cl)c(Cl)c1 (stereo unspecified)	0.7%	13µM*	?	?	-18.4%	14.6µM*
COc1ccc(NC(=O)c2cc(-c3ccccn3)nc3ccccc23)c(OC)c1	-10.4%	14.6µM*	0.0%	8.3%	-15.5%	29.1µM*
CCN(CC)C(=O)c1cccc(NC(=O)CCc2nc3sc4c(c3c(=O)[nH]2)CCCC4)c1	-11.9%	?	-3.7%	-28.8%	-3.8%	?
Cc1sc2nc(CN3CCCC3)nc(N3CCN(C(=O)c4ccco4)CC3)c2c1C	3.9%	-24.4%	-29.2%	-15.7%	-0.9%	4.3%
O=C1/C(=C/c2ccc(Cl)cc2)NC(=S)N1Cc1cccnc1	-10.3%	?	4.3%	7.9%	6.2%	?
CCCCCCSc1ccc(-c2nc3ccc(C)cn3c2NCc2ccccc2)cc1	-13.9%	16.4µM*!	1.2%	-27.1%	-2.5%	23.1µM*!
O=C(c1ccc(Cn2c(=O)[nH]c3ccccc3c2=O)cc1)N1CCN(c2ccccc2)CC1	-2.3%	14.6µM*	-0.7%	9.7%	1.2%	18.4µM*
Cc1ccc(C(C)C)c(OCc2ccc(C(=O)N/N=C/c3cccc(O)c3O)cc2)c1	-36.5%	5.17µM*	9.2µM*	?	?	3.66µM*
Cc1ccc(O)c(C(=O)C=Cc2ccccc2)c1	-94.0%	20.6µM*	?	0.0%	?	?
COc1ccccc1OCC(O)CNCc1ccc2c(c1)OCO2 (stereo unspecified)	-3.5%	?	-11.7%	11.6%	-21.5%	2.0%
COC(=O)C1CCN(Cc2c(C(=O)N3C[C@@H](C)O[C@@H](C)C3)nc3ccc(Cl)cn23)CC1	-11.4%	2.6%	2.0%	-3.6%	4.1%	10.7%
